# Only some compounds are listed: those with a hit (about 11% of all), similar ones and a draw of the others.
# IMPase Li cell = IMPase inhibition in cells with lithium potentiation | CHO-M1 cells, IP1 TR-FRET (IP-One), carbachol + lithium | Potency, µM (top dose mostly 59.4 µM), inactives show at the highest dose activity, negative = IMPase inhibition, actives largely listed as inhibitors | 210,000 compounds, 0.35% hits | AID 1457; active means well fitted inhibition curve with a large enough effect; inconclusive means small, poorly fitted or top-dose-only effect; inactive means no such curve, though single readings can be large or run the other way;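 further: IP1 builds up when IMPase is blocked and the TR-FRET signal falls; potency means the concentration at half of the fitted maximal effect; plate controls were basal vehicle for no effect and high inhibitor control for full effect; nearly all actives have a fitted effect of over 50% in size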
#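 CHO cells stably expressing M1 receptor (2000/well) were cultured 16–30 h, then exposed to compounds with a small lithium addition for 30 min at 37C. IP1 was measured by TR-FRET competition; AC50 from Hill fits.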
# HPGD inh = inhibitors of human 15-hydroxyprostaglandin dehydrogenase (HPGD); P15428; purified HPGD, NADH fluorescence kinetic, PGE2 substrate; Potency, µM, without a hit: top-dose activity change, negative = inhibition, usual class: inhibitors; 150,000 compounds, 4.3% hits; further: potency means the concentration at half of the fitted maximal effect
# Target sequence (P15428 whole entry, looked up): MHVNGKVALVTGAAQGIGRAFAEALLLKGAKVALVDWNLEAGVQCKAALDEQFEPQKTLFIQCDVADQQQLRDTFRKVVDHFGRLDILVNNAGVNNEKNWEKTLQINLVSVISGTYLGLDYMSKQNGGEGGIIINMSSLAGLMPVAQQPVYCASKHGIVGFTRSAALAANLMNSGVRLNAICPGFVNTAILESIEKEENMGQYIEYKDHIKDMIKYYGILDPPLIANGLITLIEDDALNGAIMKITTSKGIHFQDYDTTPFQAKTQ
#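 NADH formation kinetics: reaction with 30 uM PGE2 and 1 mM NAD+ (final), 20 nM enzyme, Tris-HCl pH 8 with Tween 20, after 15 min compound preincubation at room temperature. Fluorescence change, last versus first of five reads.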
# ALDH1A1 inh = inhibitors of human aldehyde dehydrogenase 1A1; Purified ALDH1A1, NADH fluorescence, propionaldehyde substrate; Potency, µM (titrated, usually from 75.3 µM), without a hit: at the highest dose activity, negative = inhibition, most hits filed as inhibitors; 220,000 compounds, 7.3% hits; AID 1030;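 further: potency means the concentration at half of the fitted maximal effect; plate controls were no enzyme wells and a reference inhibitor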
# Target sequence (P00352 whole entry, looked up): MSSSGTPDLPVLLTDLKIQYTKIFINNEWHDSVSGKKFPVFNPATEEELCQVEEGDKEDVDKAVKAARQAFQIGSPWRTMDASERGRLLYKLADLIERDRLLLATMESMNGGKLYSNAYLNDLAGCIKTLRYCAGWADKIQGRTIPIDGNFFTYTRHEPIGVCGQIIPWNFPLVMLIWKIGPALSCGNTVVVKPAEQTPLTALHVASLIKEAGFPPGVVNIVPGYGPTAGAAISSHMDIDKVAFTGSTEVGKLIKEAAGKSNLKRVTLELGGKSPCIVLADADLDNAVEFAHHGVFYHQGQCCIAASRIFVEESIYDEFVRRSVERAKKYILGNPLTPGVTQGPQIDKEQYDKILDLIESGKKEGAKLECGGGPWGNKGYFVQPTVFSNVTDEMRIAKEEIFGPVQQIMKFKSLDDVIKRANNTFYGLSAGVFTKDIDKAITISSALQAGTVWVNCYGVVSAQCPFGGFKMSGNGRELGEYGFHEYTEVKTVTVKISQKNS
# PNC inhibitor = inhibitors of perinucleolar compartment assembly; PC3M PTB-GFP, PNC prevalence imaging, 16 h; active compounds read low; activity change (PNC), negative = inhibition, % at 10 µM; 140,000 compounds, 3.1% hits;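 active means readout at or below -70, meaning at least 70% loss of cells showing the perinucleolar compartment, a nuclear body marking cancer cells; inconclusive means readout between -30 and a set limit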;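 further: plate controls were DMSO wells for no effect and camptothecin positive control wells for full effect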
#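 Compounds are pinned in duplicate onto adhered PC3M cells stably expressing GFP-tagged PTB and incubated 16 h at 37 C. Cells are then fixed, nuclei stained with Hoechst, and PNC-positive cells counted.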
# IMPase cell inh = IMPase inhibition in cells. inhibition (IP1 accumulation), % at 46.1 µM. AID 901. CHO-M1 cells, IP1 accumulation, HTRF TR-FRET ratio. 120,000 tested, under 10 active; active means well fitted curve in the direction sought with a large enough effect in the signal ratio, not every such curve was filed as active; inconclusive means small, poorly fitted or top-dose-only effect, or a change in a side signal; inactive means no such curve, though single readings can be large or run the other way; the % refers to the signal ratio;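 further: cells stimulated with carbachol in lithium chloride buffer; plate controls were DMSO basal wells for no effect and reference inhibitor wells for full effect; higher means more IMPase inhibition seen as more IP1 and lower FRET ratio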
#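 Measured: the HTRF emission ratio (665/620 nm) plus the 620 nm donor channel, each fitted to the Hill equation to give AC50. Cells were CHO-M1 given compounds up to 46 uM and a 30 min carbachol stimulation at 37C.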
# Active calls of the source: *; ? = inconclusive; . = not tested or not shown; [ ] = remark or other dose. Unless noted, the call rests on the fitted dose curve; in most records, active means well fitted inhibition curve with a large enough effect (not every such curve was filed as active); inconclusive means small, poorly fitted or top-dose-only effect, or another doubt; inactive means no such curve, though single readings can be large or run the other way. Unless noted, on the % scale 0 is the no-effect control and ±100 the full control effect.
SMILES,IMPase Li cell,HPGD inh,ALDH1A1 inh,PNC inhibitor,IMPase cell inh
CC1(C)CC(=O)C(N=Nc2c(Cl)cc(Cl)cc2Cl)=C(O)C1,-12%,-16%,2µM*,?,1
CC1CCN(S(=O)(=O)c2cnc(Cl)c(Br)c2)CC1,3%,-15%,0.13µM*,57,.
CC(C)N1C(=O)/C(=C\c2nc3ccccc3c(=O)[nH]2)c2ccccc21,21%,-26%,13µM*,42,.
COCc1[nH]nc2c1C(c1ccc(OC)c(OC)c1)C(C#N)=C(N)O2 (configuration not stated),4%[38.3 µM],-11%,1%,4,0
CCCN1C(=O)c2cc(C(=O)Nc3ccc(OC)cc3OC)ccc2C1Nc1ccc(OC)cc1OC (configuration not stated),14%,.,25µM*,.,.
CCn1c(=O)c2ccccc2n2c(SCC(=O)N3CCCc4ccccc43)nnc12,5%[38.3 µM],-7%,?,19,4
CCOC(=O)c1c(NC(=O)CSc2nnnn2-c2ccc(OC)cc2)sc(C)c1C,38%[38.3 µM],2.8µM*,1µM*,-6,-2
COc1ccc(C(CC(=O)O)NC(=O)c2sc3ccccc3c2Cl)cc1 (configuration not stated),5.6µM*,?,?,?,?
CCCNC(=O)c1cccc(COc2ccccc2OC)c1,5%,.,5%,.,.
CO[C@H]1COC(=O)[C@@H](CCSC)NC(=O)C/C=C\[C@@H](C)[C@H](OC)COC(=O)[C@@H](OCc2ccccc2)/C=C\[C@@H]1C,.,.,-6%[13.5 µM],.,.
O=C1NCCCc2c1oc1cc(Br)c(O)c(Br)c21,8%[38.3 µM],-23%,4µM*,-17,-4
O=C(/C=C/c1ccc(Cl)cc1)N(Cc1ccccc1)C1CCS(=O)(=O)C1 (configuration not stated),8%,-18%,13µM*,12,4
COc1ccc(N2CCC(CNC(=O)Nc3ccc(Cl)cc3)C2)cc1 (configuration not stated),-9%,.,5.6µM*,.,.
O=C(CSc1ccc2c(c1)OCCO2)NC(=O)NC1CCCC1,7%[38.3 µM],-12%,-17%,-117*,7
Cc1cc(C)cc(N(CC(=O)NC2CCCC2)C(=O)C2(C)CC(=O)N=C3C=CC=CN32)c1 (configuration not stated),-9%,.,?,.,.
CCc1cccc(C)c1NC(=O)C1CCN(C(=O)c2ccc([N+](=O)[O-])cc2)CC1,6%,.,2%,.,.
CCC(=O)CC(NC(=O)OC)c1ccccc1 (configuration not stated),.,.,1%[13.5 µM],.,.
CCOc1ccc(NC(=O)COC(=O)c2c(OC)cccc2OC)cc1,6%,-26%,28µM*,?,.
O=C(O)/C=C/C(=O)NCCc1ccccc1,1%,.,-16%,.,.
NC(=O)C[C@@H]1N[C@]2(C(=O)Nc3ccccc32)[C@@H]2C(=O)N(c3cc(C(F)(F)F)ccc3Cl)C(=O)[C@H]12,-9%[38.3 µM],-5%,-1%,-4,?
CCN1CCN(C(=O)c2oc(=O)c3ccccc3c2-c2ccc(C)cc2)CC1,18%,2%,?,7,13
CC(=O)N1CC=CC1(CC(C)C)C(=O)NCCc1c[nH]c2ccccc12 (configuration not stated),4%,-6%,14%,-88*,.
O=C(NC1CCCC1)C1CCCN1C(=O)Nc1ccc(Cl)cc1 (configuration not stated),9%[38.3 µM],-3%,8%,?,6
COc1cc(/C=C/C(=O)c2ccc(C)cc2)ccc1OCC#N,6%,-28%,13µM*,?,.
CN(Cc1cnccn1)Cc1ccccc1OCC(O)CN1CCc2ccccc2C1 (configuration not stated),19%,.,-12%,.,.
SMILES,IMPase Li cell,HPGD inh,ALDH1A1 inh,PNC inhibitor,IMPase cell inh
O=C(NCCN1CCN(c2ccccc2)CC1)C1CCN(S(=O)(=O)c2cccc3nsnc23)CC1,-5%,.,1%,.,.
O=C1CCCC=C1[C@H](O)c1ccc([N+](=O)[O-])cc1,.,.,-4%[13.5 µM],.,.
CC(=O)N1CCC2(CCCN(C(=O)Nc3cccc(C#N)c3)C2)CC1,-4%,-4%,-5%,.,.
CC1Cc2ccccc2N1C(=O)CCNS(=O)(=O)c1ccc2c(c1)CCC(=O)N2 (configuration not stated),5%[38.3 µM],-1%,16µM*,9,-2
N#C/C(=C\c1cn(Cc2ccccc2C#N)c2ccccc12)C(=O)NCc1cccs1,7%[38.3 µM],?,7.9µM*,69,5
COC(=O)[C@@]1(Cc2ccc(OC)cc2)[C@H]2c3cc(C(=O)N(C)C)n(CCc4c[nH]c5ccc(O)cc45)c3C[C@H]2CN1C(=O)c1ccccc1,8%,-5%,-10%,.,.
C=CCC(C)(O)C(=O)OCC (configuration not stated),9%,-6%,-16%,.,.
O=C(CN1CCC(c2nc3ccccc3s2)CC1)NCc1cccs1,28%[38.3 µM],?,6.3µM*,23,-3
CCOc1ccc2nc(-c3cc(NC(C)=O)ccc3O)sc2c1,10µM*,.,-2%,.,.
CC1CN(C(=O)Nc2cccc(Cl)c2)C2(CCCCCC2)O1 (configuration not stated),-3%,.,5%,.,.
N#CC1=C(N)SC(N)=C(C#N)C1c1cccc(O)c1,?,?,25µM*,9,-5
O=C(Cc1cc(=O)[nH]c(=O)[nH]1)NCc1ccccc1,-4%,-5%,2%,33,.
COc1cccc(N/C(N)=N/c2nc(C(F)(F)F)cc(=O)[nH]2)c1,-6%,-9%,6%,?,-12
CC(C)NC(=O)c1ccc(COCC(F)(F)C(F)F)cc1,20%[38.3 µM],-20%,3%,-5,-4
COCC1C2CC[C@H]3C(OCc4ccc(OC)cc4)OC[C@]4(C)[C@H]3C2=C(CN4C(=O)OC(C)(C)C)[C@H](C)C1COC (some centres not stated),8%,?,?,.,.
Cc1nc2cc(NC(=O)COc3ccc(C#N)cc3)ccc2n1-c1ccccc1,19%[38.3 µM],-14%,11µM*,-16,-4
CC(=O)c1sc2nc(C)cc(C)c2c1N,15%[38.3 µM],?,?,9,5[1.84 µM]
O=C(N/N=C\c1ccccn1)C1c2ccccc2Oc2ccccc21,11%,.,12%,.,.
COc1ccc(N/C=C2/Sc3ccccc3NC2=O)cc1,8%,.,4µM*,.,.
COc1ccccc1N1CCN(C(=O)c2ccccc2Oc2ccccc2)CC1,5%[38.3 µM],-18%,0.56µM*,?,9
CC1(C)O[C@H]2O[C@@H]([C@H](O)CON3C(=O)c4ccccc4C3=O)[C@H](O)[C@H]2O1,.,.,24%[13.5 µM],.,.
Nc1[nH]c(=O)nc2c1ncn2[C@H]1O[C@@H](CO)[C@@H](O)[C@@H]1O,-2%,-5%,2%[13.5 µM],.,.
C/C(Cn1cnc([N+](=O)[O-])n1)=N\NC(=O)c1cccnc1,-9%,-6%,4%,-17,.
CCOC(=O)C(C)Sc1nnc(NC(=O)c2ccc3c(c2)OCO3)s1 (configuration not stated),-1%,.,?,.,.
O=C1C2C3C=CC(C2C(=O)N1CCCO)C1C2C(=O)N(CCCO)C(=O)C2C31 (configuration not stated),-8%[38.3 µM],-12%,4.5µM*,17,-2
CCC(C(=O)Nc1nc(C)c(C(=O)OC)s1)c1ccccc1 (configuration not stated),14%,.,-4%,.,.
CC1=C/C(=C/N(C)c2ccccc2)C(=O)S1,0%[38.3 µM],32µM*,20µM*,-24,1
Cc1ccc(/C=c2\sc3n(c2=O)CN(c2cccc(Br)c2)CN=3)o1,3%[38.3 µM],-12%,20µM*,-18,3
COc1ccc(-n2c(C)cc(C(=O)COC(=O)Cc3n[nH]c(=O)c4ccccc34)c2C)cc1,13%,-29%,1%,?,.
O=c1c2ccccc2c(C=NCCCN2CCOCC2)c(O)n1Cc1ccccc1,11%[38.3 µM],-27%,14µM*,-21,5

# Screening data as filed in PubChem BioAssay.
